{"source": "PubChem BioAssay (EPA / NIEHS)", "key": {"[1]": {"test": "CCTE_Mundy_HCI_Cortical_Synap_Neur_Matur_NeuriteSpotCountPerNeuron: CCTE's Synaptogenesis and Neurite Maturation Assay in rat cortical cells for Neurite Spot Count per Neuron Count, Mundy Lab (AID 2284215)", "in_short": "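Developing rat cortical neurons, with glia suppressed by AraC, are exposed to chemicals from DIV 7 to DIV 12. Automated fluorescence imaging of MAP2-labelled neurites and synaptophysin puncta yields a count per neuron, normalised against DMSO wells.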"}, "[2]": {"test": "CCTE_Mundy_HCI_Cortical_Synap_Neur_Matur_SynapseCount: CCTE's Synaptogenesis and Neurite Maturation Assay in rat cortical cells for Synapse Count, Mundy Lab (AID 2284218)", "in_short": "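Cells were plated, allowed 2 hr to attach, treated with AraC at DIV 5, then exposed to chemicals from DIV 7 until DIV 12. After fixation and MAP2/synaptophysin immunolabelling, synapses per neuron were quantified by automated imaging against DMSO.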"}, "[3]": {"test": "CCTE_Mundy_HCI_Cortical_Synap_Neur_Matur_NeuriteCount: CCTE's Synaptogenesis and Neurite Maturation Assay in rat cortical cells for Neurite Count, Mundy Lab (AID 2284222)", "in_short": "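Primary rat cortical cells were plated, treated with AraC at DIV 5, then exposed to chemicals from DIV 7 through DIV 12. After fixation and immunostaining for MAP2 and synaptophysin, imaging quantified neurites, with DMSO as the negative control.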"}, "[4]": {"test": "CCTE_Mundy_HCI_Cortical_Synap_Neur_Matur_CellBodySpotCount: CCTE's Synaptogenesis and Neurite Maturation Assay in rat cortical cells for Cell Body Spot Count, Mundy Lab (AID 2284223)", "in_short": "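Chemicals were applied to AraC-treated rat primary cortical cells at DIV 7 and measured at DIV 12. Fixed cells were labelled for MAP2, synaptophysin and nuclei, and high-content imaging gave cell body synaptophysin spot counts per neuron relative to DMSO.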"}, "[5]": {"test": "CCTE_Mundy_HCI_hNP1_Pro_ResponderAvgInten: CCTE's Proliferation Assay in human neuroprogenitor cells, Mundy Lab (AID 2284224; active = hit-call score of the fitted dose curve at least 0.9, where 1 is the maximum)", "in_short": "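Proliferation was scored as BrdU labelling intensity in human neural progenitors derived from WA09 embryonic cells, measured 26.25 hours after chemical dosing. Activity was fitted relative to DMSO.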"}, "[6]": {"test": "UKN2_HCS_IMR90_cell_viability: Viability Assessment in the University of Konstanz (UKN) Leist Lab Neural Crest Cell Migration Assay in human induced IMR90 Pluripotent Stem Cells (UKN2) (AID 2284233)", "in_short": "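After calcein-AM/Hoechst staining, viability is quantified by high-content fluorescence imaging, relative to DMSO, in iPSC (IMR90)-derived neural crest cells. Exposure lasts 24 h, starting after a 24 h migration period on PLO/laminin/fibronectin coating.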"}, "[7]": {"test": "CCTE_Mundy_HCI_Cortical_NOG_NeuronCount: CCTE's Neurite Outgrowth Assay in rat cortical cells for Neuron Count, Mundy Lab (AID 2284236; active = hit-call score of the fitted dose curve at least 0.9, where 1 is the maximum;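 also: cells exposed to compound for about 48 hours before fixation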)", "in_short": "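Read-out: neuron number by high-content imaging of betaIII-tubulin (Alexa Fluor-488) and Hoechst-labelled rat primary cortical cells.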"}, "[8]": {"test": "CCTE_Mundy_HCI_Cortical_NOG_BPCount: CCTE's Neurite Outgrowth Assay in rat cortical cells for Branch Point Count, Mundy Lab (AID 2284237);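 also: branch points counted about two days after chemical exposure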", "in_short": "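Measured 50.33 h after dosing, this morphology endpoint uses rat primary cortical cultures labelled for betaIII-tubulin. Branch points are quantified by high-content imaging, with DMSO as negative control and baseline.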"}, "[9]": {"test": "CCTE_Mundy_HCI_hNP1_Casp3_7: CCTE's Caspase-Glo 3/7 Assay in human neuroprogenitor cells for Apoptosis, Mundy Lab (AID 2284240)", "in_short": "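Apoptosis is scored by activated caspase-3/7 luminescence in WA09-derived neural progenitor cells, measured 26.5 h after chemical dosing. Values represent gain of signal relative to DMSO vehicle.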"}, "[10]": {"test": "CCTE_Mundy_HCI_hNP1_CellTiter: CCTE's Cell Titer-Glo 2 Assay in human neuroprogenitor cells for Viability, Mundy Lab (AID 2284241; active = hit-call score of the fitted dose curve at least 0.9, where 1 is the maximum)", "in_short": "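Human neural progenitor cells (hNP1, WA09-derived) were plated on poly-L-ornithine/laminin and grown 40 to 44 hours at 37 °C, 5% CO2 before chemical addition. Twenty-four hours later, ATP was measured by CellTiter-Glo luminescence; loss of signal versus DMSO indicates reduced viability.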"}, "[11]": {"test": "CCTE_Mundy_HCI_Cortical_Synap_Neur_Matur_NeuronCount: CCTE's Synaptogenesis and Neurite Maturation Assay in rat cortical cells for Neuron Count, Mundy Lab (AID 2284242; active = hit-call score of the fitted dose curve at least 0.9, where 1 is the maximum)", "in_short": "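Cortical cells from rat are plated, treated with AraC at DIV 5, and exposed to test chemicals with a media change at DIV 7. At DIV 12 they are fixed and immunostained (MAP2, synaptophysin), and imaged neuron counts are compared against DMSO controls.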"}, "[12]": {"test": "IUF_NPC2c_oligodendrocyte_migration_120hr: Leibniz Research Institute for Environmental Medicine (IUF) 120-hour Neural Progenitor Cell Migration Assay for Oligodendrocyte Migration (NPC2c) (AID 2284297)", "in_short": "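Using fetal brain neural progenitor spheres differentiating in N2 medium at 37C, compounds were present for 120 h. Oligodendrocyte migration distance, normalized to radial glia migration, was measured from imaged O4 staining.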"}, "[13]": {"test": "IUF_NPC2a_radial_glia_migration_120hr: Leibniz Research Institute for Environmental Medicine (IUF) 120-hour Neural Progenitor Cell Migration Assay for Radial Glia Migration (NPC2a) (AID 2284298)", "in_short": "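Exposure of 0.3 mm primary hNPC spheres runs day 0 to 120 h with a half-volume medium change at day 3. Fixed cells get Hoechst staining; high-content analysis of nuclear positions yields radial glia migration distance per well, compared against DMSO controls.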"}, "[14]": {"test": "IUF_NPC2a_radial_glia_migration_72hr: Leibniz Research Institute for Environmental Medicine (IUF) 72-hour Neural Progenitor Cell Migration Assay for Radial Glia Migration (NPC2a) (AID 2284299)", "in_short": "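Single 0.3 mm neurospheres were plated per well in N2 differentiation medium and exposed from the start of differentiation. After 72 hours, brightfield images were taken and radial glia migration from the sphere core edge was measured manually in four directions, averaged per well.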"}, "[15]": {"test": "IUF_NPC2b_neuronal_migration_120hr: Leibniz Research Institute for Environmental Medicine (IUF) 120-hour Neural Progenitor Cell Migration Assay for Neuron Migration (NPC2b) (AID 2284300)", "in_short": "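Fetal human NPC spheres migrate on PDL/laminin during 120 h compound treatment; neuronal migration distance, glia-normalized, scored versus DMSO control.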"}, "[16]": {"test": "IUF_NPC3_neuronal_differentiation_120hr: Leibniz Research Institute for Environmental Medicine (IUF) 120-hour Neuronal Differentiation Assay (NPC3) (AID 2284301)", "in_short": "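Value is percent TUBB3-positive neurons among Hoechst-stained nuclei in the migration area, scored by trained CNN after 120 h differentiation. Primary hNPC spheres on poly-D-lysine/laminin, N2 medium, continuous dosing from day 0, half-refeed day 3; DMSO reference.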"}, "[17]": {"test": "IUF_NPC4_neurite_length_120hr: Leibniz Research Institute for Environmental Medicine (IUF) 120-hour Neuronal Morphology Assay for Neurite Length (NPC4) (AID 2284302)", "in_short": "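Neurite length, the mean in um across TUBB3-stained neurons, is derived by skeletonization of high-content images after 120 h differentiation. Compound exposure, 7 concentrations plus solvent control, ran from plating of hNPC spheres on poly-D-lysine/laminin, with medium half-replaced on day 3.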"}, "[18]": {"test": "IUF_NPC2-5_cytotoxicity_72hr: Cytotoxicity Assessment at 72 hours in the Leibniz Research Institute for Environmental Medicine (IUF) Neural Progenitor Cell Migration and Differentiation Assay for Cytotoxicity (NPC2-5) (AID 2284306; active = hit-call score of the fitted dose curve at least 0.9, where 1 is the maximum;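 also: LDH release into supernatant measured by resorufin fluorescence marking membrane damage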)", "in_short": "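Membrane-integrity cytotoxicity at 72 h, read as LDH-driven resorufin fluorescence in supernatant. hNPC spheres from fetal cortex differentiate on coated plates in N2 medium, 37C, 5% CO2; seven serial compound concentrations plus solvent control (DMSO ≤0.1%).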"}, "[19]": {"test": "IUF_NPC2-5_cytotoxicity_120hr: Cytotoxicity Assessment at 120 hours in the Leibniz Research Institute for Environmental Medicine (IUF) Neural Progenitor Cell Migration and Differentiation Assay (NPC2-5) (AID 2284307; active = hit-call score of the fitted dose curve at least 0.9, where 1 is the maximum)", "in_short": "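Membrane-integrity loss is quantified by LDH in supernatant after five days of exposure of migrating, differentiating human fetal NPC spheres; seven serially diluted concentrations are tested with DMSO kept at or below 0.1%.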"}, "[20]": {"test": "IUF_NPC2-5_cell_number_120hr: Cell Number Assessment at 120 hours in the Leibniz Research Institute for Environmental Medicine (IUF) Neural Progenitor Cell Migration and Differentiation Assay (NPC2-5) (AID 2284308)", "in_short": "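Seven-point serial dilutions plus solvent control were applied to plated 0.3 mm hNPC spheres at differentiation start, with medium half-replaced at day 3. Nuclei positive for Hoechst in the migration zone were enumerated at 120 h.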"}, "[21]": {"test": "IUF_NPC2-5_viability_120hr: Viability Assessment at 120 hours in the Leibniz Research Institute for Environmental Medicine (IUF) Neural Progenitor Cell Migration and Differentiation Assay (NPC2-5) (AID 2284312)", "in_short": "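Alamar blue resorufin fluorescence read after 5 days of differentiation, with compound present from day 0 and replenished at day 3. Primary hNPC spheres on laminin-coated plates, 37C; seven concentrations plus solvent control, fitted against DMSO.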"}, "[22]": {"test": "CCTE_Mundy_HCI_iCellGluta_NOG_NeuriteLength: CCTE's Neurite Outgrowth Assay in iCellGluta cells for Neurite Length, Mundy Lab (AID 2284318; active = hit-call score of the fitted dose curve at least 0.9, where 1 is the maximum)", "in_short": "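Automated high-content imaging of betaIII-tubulin (Alexa Fluor-488) and Hoechst-stained cells gave neurite length, normalized to the DMSO baseline.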"}, "[23]": {"test": "IUF_NPC1_cytotoxicity_72hr: Cytotoxicity Assessment at 72 hours in the Leibniz Research Institute for Environmental Medicine (IUF) Neural Progenitor Cell Proliferation Assay (NPC1) (AID 2284332; active = hit-call score of the fitted dose curve at least 0.9, where 1 is the maximum;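 also: rising LDH signal means more cytotoxicity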)", "in_short": "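Membrane-integrity loss is scored from LDH released into the medium, detected as resorufin fluorescence, with activity fitted upward relative to baseline. Test material stays on human fetal-derived progenitor spheres for 72 h.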"}, "[24]": {"test": "CCTE_Mundy_HCI_iCellGluta_NOG_NeuronCount: CCTE's Neurite Outgrowth Assay in iCellGluta cells for Neuron Count, Mundy Lab (AID 2284340; active = hit-call score of the fitted dose curve at least 0.9, where 1 is the maximum;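 also: cells fixed about 48 h after compound addition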)", "in_short": "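Neuron count read by automated high-content imaging of Hoechst 33342 and betaIII-tubulin/Alexa Fluor-488 labelling in human iPSC glutamatergic neurons. Activity fitted relative to DMSO.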"}, "[25]": {"test": "CCTE_Mundy_HCI_iCellGluta_NOG_NeuriteCount: CCTE's Neurite Outgrowth Assay in iCellGluta cells for Neurite Count, Mundy Lab (AID 2284342; active = hit-call score of the fitted dose curve at least 0.9, where 1 is the maximum;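 also: chemical exposure about 48 hours starting 2 hours after plating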)"}}, "note": "Inconclusive results are not listed. The source made the active and inactive calls. The calls were made as follows, unless noted: active = hit-call score of the fitted dose curve at least 0.9, where 1 is the maximum; inactive = score below 0.9."}
{"smiles": "CC1(C)[C@H](C=C(Cl)Cl)[C@H]1C(=O)OCc1c(F)c(F)cc(F)c1F", "values": [{"measurement": "AC50", "setting": "[1]", "value": "9.68 µM (active)"}, {"measurement": "AC50", "setting": "[2]", "value": "9.74 µM (active)"}, {"measurement": "AC50", "setting": "[3]", "value": "11.9 µM (active)"}, {"measurement": "AC50", "setting": "[4]", "value": "12.8 µM (active)"}, {"measurement": "AC50", "setting": "[5]", "value": "22 µM (active)"}, {"measurement": "outcome", "setting": "[6]", "value": "inactive"}, {"measurement": "AC50", "setting": "[7]", "value": "50 µM (active)"}, {"measurement": "AC50", "setting": "[8]", "value": "81.1 µM (active)"}, {"measurement": "AC50", "setting": "[9]", "value": "26.7 µM (active)"}, {"measurement": "AC50", "setting": "[10]", "value": "23.2 µM (active)"}, {"measurement": "AC50", "setting": "[11]", "value": "8.94 µM (active)"}, {"measurement": "outcome", "setting": "[12]", "value": "inactive"}, {"measurement": "outcome", "setting": "[13]", "value": "inactive"}, {"measurement": "outcome", "setting": "[14]", "value": "inactive"}, {"measurement": "outcome", "setting": "[15]", "value": "inactive"}, {"measurement": "outcome", "setting": "[16]", "value": "inactive"}, {"measurement": "outcome", "setting": "[17]", "value": "inactive"}, {"measurement": "outcome", "setting": "[18]", "value": "inactive"}, {"measurement": "outcome", "setting": "[19]", "value": "inactive"}, {"measurement": "outcome", "setting": "[20]", "value": "inactive"}, {"measurement": "outcome", "setting": "[21]", "value": "inactive"}, {"measurement": "AC50", "setting": "[22]", "value": "18.1 µM (active)"}, {"measurement": "outcome", "setting": "[23]", "value": "inactive"}, {"measurement": "AC50", "setting": "[24]", "value": "21.7 µM (active)"}, {"measurement": "AC50", "setting": "[25]", "value": "19.9 µM (active)"}]}
